Assay results as given in PubChem BioAssay.
Activity calls are given as the source filed them. Unless noted, no rule for the calls is given here.

Legend:
[1] = test system: Wnt5a (protein binding on small-molecule microarray); test: small molecules binding Wnt5a protein – biophysical, small-molecule microarray, 635/667 nm fluorescence, primary screen (AID 1142); conditions: 635 nm fluorescence, higher = more signal;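 also: fluorescence read at 667 nm with signal to noise per printed feature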
[2] = ATP-based viability of Huh7 replicon cells – cell-based, CellTiter-Glo luminescence, basal, 48 h, cytotoxicity control for HCV replication inhibitor project, primary screen (AID 1143); conditions: higher = more signal, called active from +8 up or from −8 down;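 also: Huh7 hepatoma cells carrying a hepatitis C replication reporter with no stimulus; test concentration not given here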
[3] = Pseudomonas biofilm growth suppression – PAO1 strain, BacTiter-Glo luminescence, LB-PBS, primary screen (AID 1144); conditions: P. aeruginosa PAO1 biofilm, 12 h, higher = more signal
[4] = basal CRE-LacZ reporter activity in PC12 – cell-based, unstimulated, primary screen (AID 1145); conditions: no forskolin, luminescence, 4.5 h, higher = more signal, called active from +8 up or from −8 down
[5] = forskolin-driven CRE-LacZ activity in PC12 – cell-based, CRE-LacZ reporter, forskolin-stimulated, primary screen (AID 1146); conditions: luminescence, 4.5 h, higher = more signal, called active from +8 up or from −8 down;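 also: PC12 cells with 6xCRE LacZ reporter stimulated by forskolin 10 µM; beta-galactosidase reporter signal reflecting CREB driven transcription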
[6] = biological target: Streptavidin (Streptomyces avidinii) (UniProt P22629); test: compounds binding control protein streptavidin – biophysical, small-molecule microarray, 635/667 nm fluorescence, artefact control for SMM compound annotation, primary screen (AID 1147); conditions: higher = more signal;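 also: signal reflects streptavidin binding to arrayed compounds as a control protein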
[7] = probe aInhba binding on compound microarray – biochemical, small-molecule microarray, 635/667 nm fluorescence, primary screen (AID 1148); conditions: higher = more signal;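 also: score merges 667nm spot fluorescence with signal-to-noise for antibody binding to printed compounds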
Torsin-1A (Homo sapiens) [8] = biological target: Torsin-1A (Homo sapiens) (UniProt O14656); test: TOR1A wild-type binding on microarray – cell lysate, small-molecule microarray, lysate, 635/667 nm, primary screen (AID 1149); conditions: COS7 hTOR1A-WT lysate, 635 nm fluorescence, higher = more signal
Torsin-1A (Homo sapiens) [9] = biological target: Torsin-1A (Homo sapiens) (UniProt O14656); test: torsin A mutant lysate binding on microarrays – cell lysate, small-molecule microarray, COS7 lysate, 635/667 nm fluorescence, primary screen (AID 1150); conditions: COS7 hTOR1A mutant lysate, 635 nm fluorescence, higher = more signal;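 also: score pools 667 nm emission and signal to noise measuring lysate protein binding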
[10] = test system: Sonic hedgehog protein (Shh); test: Sonic hedgehog microarray binding compounds – biochemical, small-molecule microarray, 635/667 nm fluorescence, primary screen (AID 1151); conditions: 635 nm fluorescence, higher = more signal;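 also: Shh protein binding to compounds spotted on small-molecule microarray slides; score combines spot fluorescence intensity with signal-to-noise across triplicate slides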
[11] = optical density shifts of acrAB sulA E. coli – strain DRC41, OD650, 48 h, E. coli filamentation inducer project, primary screen (AID 1152); conditions: higher = more signal, called active from +8 up or from −8 down;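 also: E. coli MC1000 strain DRC41 lacking acrAB efflux pump and sulA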
[12] = probe aLefty1 binding on compound microarray – biochemical, small-molecule microarray, 635/667 nm fluorescence, primary screen (AID 1153); conditions: higher = more signal;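 also: score merges spot fluorescence with signal-to-noise ratio from the scanned slide images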
[13] = plasmodial surface anion channel blockers, osmotic lysis – cell-based, P. falciparum Indochina, OD700, 1 h, primary screen (AID 1154); conditions: P. falciparum Indochina infected RBC osmotic lysis, higher = more signal, called active from +8 up or from −8 down
[14] = plasmodial surface anion channel blockers, osmotic lysis – cell-based, P. falciparum Indochina, OD700, 2 h, primary screen (AID 1155);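 also: lysis reports solute entry through the parasite surface anion channel PSAC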; conditions: P. falciparum Indochina infected erythrocytes, higher = more signal, called active from +8 up or from −8 down
[15] = changes in parasitized red cell lysis, either direction – P. falciparum Indochina, OD700, 3 h, PSAC antagonist project, primary screen (AID 1156); conditions: P. falciparum-infected erythrocytes, osmotic lysis, higher = more signal, called active from +8 up or from −8 down
[16] = plasmodial surface anion channel blockers, osmotic lysis – cell-based, P. falciparum Indochina, OD700, 18 h, primary screen (AID 1157); conditions: P. falciparum Indochina infected erythrocytes, osmotic lysis OD700, 18 h; higher = more signal, called active from +8 up or from −8 down
[17] = S6 kinase pathway phospho-S6 level changes – cell-based, A549, cytoblot, luminescence, serum-stimulated, primary screen (AID 1158); conditions: 5 h, higher = more signal;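 also: serum-stimulated A549 lung adenocarcinoma cells; signal is phosphorylated S6 detected by cytoblot immunostaining with HRP secondary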
[18] = biological target: NADPH oxidase 2 (Homo sapiens) (UniProt P04839); test: compounds shifting NOX2 Amplex Red fluorescence – cell-based, HEK293-NOX2, PMA-stimulated, NOX inhibitor project, primary screen (AID 1159); conditions: 45 min, higher = more signal, called active from +8 up or from −8 down; also: test concentration not given here
[19] = biological target: NADPH oxidase 4 (Homo sapiens) (UniProt Q9NPH5); test: compounds shifting NOX4 Amplex Red fluorescence – cell-based, HEK293-NOX4, tetracycline-induced, NOX inhibitor project, primary screen (AID 1160); conditions: HEK293-NOX4, Amplex Red H2O2 fluorescence, 45 min; higher = more signal, called active from +8 up or from −8 down
[20] = biological target: NADPH oxidase 5 (Homo sapiens) (UniProt Q96PH1); test: compounds shifting NOX5 Amplex Red fluorescence – cell-based, HEK293-NOX5, NOX inhibitor project, primary screen (AID 1161); conditions: HEK293-NOX5, ionomycin, 45 min, higher = more signal
Sequence of NADPH oxidase 5 (Homo sapiens) (Q96PH1 whole entry, looked up): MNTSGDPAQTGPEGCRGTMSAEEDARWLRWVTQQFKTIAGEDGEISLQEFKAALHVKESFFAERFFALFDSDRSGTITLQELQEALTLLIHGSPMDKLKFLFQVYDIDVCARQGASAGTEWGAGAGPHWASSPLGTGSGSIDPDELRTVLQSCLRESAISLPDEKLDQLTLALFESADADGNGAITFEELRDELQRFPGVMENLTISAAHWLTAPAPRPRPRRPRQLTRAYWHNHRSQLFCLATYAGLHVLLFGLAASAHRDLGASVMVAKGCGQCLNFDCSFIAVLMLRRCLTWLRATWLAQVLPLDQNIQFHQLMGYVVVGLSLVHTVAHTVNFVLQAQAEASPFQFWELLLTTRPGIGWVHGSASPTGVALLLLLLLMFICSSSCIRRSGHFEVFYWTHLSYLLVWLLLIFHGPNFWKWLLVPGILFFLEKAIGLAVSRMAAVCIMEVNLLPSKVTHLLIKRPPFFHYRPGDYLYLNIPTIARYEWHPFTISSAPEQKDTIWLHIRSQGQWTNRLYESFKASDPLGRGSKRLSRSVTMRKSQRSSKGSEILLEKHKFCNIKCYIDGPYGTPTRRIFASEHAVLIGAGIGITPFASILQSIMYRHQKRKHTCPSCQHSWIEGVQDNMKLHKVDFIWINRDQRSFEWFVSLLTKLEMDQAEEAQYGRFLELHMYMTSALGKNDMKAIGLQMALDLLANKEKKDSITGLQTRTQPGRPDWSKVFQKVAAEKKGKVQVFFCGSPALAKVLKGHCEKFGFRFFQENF

Sequence of Torsin-1A (Homo sapiens) (O14656 whole entry, looked up): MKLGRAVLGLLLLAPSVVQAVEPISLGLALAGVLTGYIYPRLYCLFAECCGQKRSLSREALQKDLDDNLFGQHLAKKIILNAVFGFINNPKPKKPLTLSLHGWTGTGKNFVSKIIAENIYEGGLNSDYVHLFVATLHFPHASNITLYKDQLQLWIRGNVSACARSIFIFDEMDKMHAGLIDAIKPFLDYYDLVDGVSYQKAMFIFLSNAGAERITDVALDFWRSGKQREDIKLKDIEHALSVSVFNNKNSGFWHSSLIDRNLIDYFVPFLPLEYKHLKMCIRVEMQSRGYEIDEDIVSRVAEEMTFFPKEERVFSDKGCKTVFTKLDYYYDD
Sequence of NADPH oxidase 2 (Homo sapiens) (P04839 whole entry, looked up): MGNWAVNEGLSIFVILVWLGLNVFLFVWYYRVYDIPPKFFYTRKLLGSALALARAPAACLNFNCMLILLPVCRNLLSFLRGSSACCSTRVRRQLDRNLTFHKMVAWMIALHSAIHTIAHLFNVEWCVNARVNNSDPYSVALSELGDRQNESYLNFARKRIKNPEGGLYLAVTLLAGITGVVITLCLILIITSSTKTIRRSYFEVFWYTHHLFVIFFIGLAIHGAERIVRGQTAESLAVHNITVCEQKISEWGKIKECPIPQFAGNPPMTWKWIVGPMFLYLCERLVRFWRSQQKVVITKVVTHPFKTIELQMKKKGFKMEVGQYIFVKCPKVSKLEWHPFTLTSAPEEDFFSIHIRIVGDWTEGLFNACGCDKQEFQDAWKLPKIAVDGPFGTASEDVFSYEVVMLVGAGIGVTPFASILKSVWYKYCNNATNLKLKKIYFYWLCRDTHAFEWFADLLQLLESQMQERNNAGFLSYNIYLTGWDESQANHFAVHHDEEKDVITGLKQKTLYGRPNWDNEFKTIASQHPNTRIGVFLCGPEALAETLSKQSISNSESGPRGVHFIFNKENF
Sequence of NADPH oxidase 4 (Homo sapiens) (Q9NPH5 whole entry, looked up): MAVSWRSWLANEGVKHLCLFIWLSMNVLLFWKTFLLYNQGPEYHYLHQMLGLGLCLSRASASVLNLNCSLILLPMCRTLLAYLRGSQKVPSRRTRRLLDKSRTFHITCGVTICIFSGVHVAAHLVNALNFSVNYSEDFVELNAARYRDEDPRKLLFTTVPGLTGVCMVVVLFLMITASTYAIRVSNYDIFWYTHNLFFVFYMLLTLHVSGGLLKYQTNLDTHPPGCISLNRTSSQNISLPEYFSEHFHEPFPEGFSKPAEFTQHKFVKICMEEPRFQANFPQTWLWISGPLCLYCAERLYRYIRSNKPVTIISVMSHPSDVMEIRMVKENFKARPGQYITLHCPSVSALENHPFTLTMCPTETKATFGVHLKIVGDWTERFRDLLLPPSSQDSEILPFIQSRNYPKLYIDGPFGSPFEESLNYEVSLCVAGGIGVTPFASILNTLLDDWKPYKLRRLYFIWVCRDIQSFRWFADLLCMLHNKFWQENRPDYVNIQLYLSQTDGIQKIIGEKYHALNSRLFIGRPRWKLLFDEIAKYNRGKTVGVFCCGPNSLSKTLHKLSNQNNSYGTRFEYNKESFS
Sequence of Streptavidin (Streptomyces avidinii) (P22629 whole entry, looked up): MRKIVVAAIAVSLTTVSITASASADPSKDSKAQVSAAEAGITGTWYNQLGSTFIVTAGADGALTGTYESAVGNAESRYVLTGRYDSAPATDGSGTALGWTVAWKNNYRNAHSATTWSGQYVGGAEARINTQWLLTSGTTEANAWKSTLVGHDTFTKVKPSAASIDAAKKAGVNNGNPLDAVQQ

CCOC(=O)C1=CC[C@@H](c2ccc(OCc3ccccc3)c(OC)c2)N(S(=O)(=O)c2ccc(C)cc2)[C@H]1c1ccc(SC)cc1
composite z-score [1]: 0.683 | z-score [2]: -1.51 (inactive) | z-score [3]: 0.765 (inactive) | z-score [4]: 0.967 (inactive) | z-score [5]: 0.137 (inactive) | composite z-score [6]: 1.42 | composite z-score [7]: 0.113 | composite z-score (Torsin-1A (Homo sapiens) [8]): 1.28 | composite z-score (Torsin-1A (Homo sapiens) [9]): 1.4 | composite z-score [10]: 0.249 | z-score [11]: -1.21 (inactive) | composite z-score [12]: 0.524 | z-score [13]: 0.658 (inactive) | z-score [14]: 0.9 (inactive) | z-score [15]: 0.692 (inactive) | z-score [16]: 0.387 (inactive) | z-score [17]: -0.635 | z-score [18]: 0.877 (inactive) | z-score [19]: 0.0161 (inactive) | z-score [20]: -0.508

C=CCC(OC(C)=O)[C@@H]1[C@@H](N(Cc2cccc3ccccc23)C(=O)c2cccc3ccccc23)c2cc(OCCCO)ccc2N1C(=O)c1ccc(-c2ccccc2)cc1 (stereo not given in full)
composite z-score [1]: -0.0964 | z-score [2]: -1.56 (inactive) | z-score [3]: 1.21 (inactive) | z-score [4]: -0.113 (inactive) | z-score [5]: 1.24 (inactive) | composite z-score [6]: 0.116 | composite z-score [7]: 0.0543 | composite z-score (Torsin-1A (Homo sapiens) [8]): -0.104 | composite z-score (Torsin-1A (Homo sapiens) [9]): 0.292 | composite z-score [10]: 0.556 | z-score [11]: -0.929 (inactive) | composite z-score [12]: -0.106 | z-score [13]: -0.17 (inactive) | z-score [14]: 0.526 (inactive) | z-score [15]: 0.0426 (inactive) | z-score [16]: 0.361 (inactive) | z-score [17]: 0.684 | z-score [18]: -0.677 (inactive) | z-score [19]: 0.104 (inactive) | z-score [20]: -2.47

COc1ccc(-c2cc3c(c(CCc4ccccc4)n2)[Si](C(C)C)(C(C)C)OC3)cn1
composite z-score [1]: -0.131 | z-score [2]: -0.817 (inactive) | z-score [3]: -0.0937 (inactive) | z-score [4]: -0.127 (inactive) | z-score [5]: 0.307 (inactive) | composite z-score [6]: 0.294 | composite z-score [7]: -0.0986 | composite z-score (Torsin-1A (Homo sapiens) [8]): 0.188 | composite z-score (Torsin-1A (Homo sapiens) [9]): -0.168 | composite z-score [10]: 0.434 | z-score [11]: -0.0928 (inactive) | composite z-score [12]: -0.196 | z-score [13]: 3.8 (inactive) | z-score [14]: 0.745 (inactive) | z-score [15]: -0.119 (inactive) | z-score [16]: 0.114 (inactive) | z-score [17]: -0.108 | z-score [18]: -0.44 (inactive) | z-score [19]: -0.0624 (inactive) | z-score [20]: -1.49

CCOC(=O)C[C@H]1[C@H](OC(=O)c2cc3ccccc3oc2=O)[C@@H](NC(=O)c2ccc(-c3ccccc3)cc2)c2cc(OCCCO)ccc2N1C(=O)c1ccc2ccccc2n1
composite z-score [1]: 0.355 | z-score [2]: -0.168 (inactive) | z-score [3]: -1.1 (inactive) | z-score [4]: 1.03 (inactive) | z-score [5]: 0.644 (inactive) | composite z-score [6]: 0.207 | composite z-score [7]: 0.166 | composite z-score (Torsin-1A (Homo sapiens) [8]): 0.626 | composite z-score (Torsin-1A (Homo sapiens) [9]): 0.572 | composite z-score [10]: 1.84 | z-score [11]: -0.216 (inactive) | composite z-score [12]: 0.132 | z-score [13]: 3.37 (inactive) | z-score [14]: 1.07 (inactive) | z-score [15]: 0.723 (inactive) | z-score [16]: 0.523 (inactive) | z-score [17]: -0.577 | z-score [18]: 0.858 (inactive) | z-score [19]: 0.688 (inactive) | z-score [20]: 1.11

COc1ccc([Si](C)(C)[C@@H]2[C@@H](CCn3cc([C@H](O)c4ccccc4)nn3)O[C@]3(C(=O)N(Cc4ccc(N5CCC5=O)cc4)c4ccccc43)[C@H]2C)cc1
composite z-score [1]: 0.512 | z-score [2]: -2.65 (inactive) | z-score [3]: -1.38 (inactive) | z-score [4]: 1.03 (inactive) | z-score [5]: 0.355 (inactive) | composite z-score [6]: -0.105 | composite z-score [7]: -0.184 | composite z-score (Torsin-1A (Homo sapiens) [8]): 2.13 | composite z-score (Torsin-1A (Homo sapiens) [9]): 0.269 | composite z-score [10]: 2.02 | z-score [11]: 0.893 (inactive) | composite z-score [12]: -0.696 | z-score [13]: 18.8 (active) | z-score [14]: 4.31 (inactive) | z-score [15]: 1.66 (inactive) | z-score [16]: 1.19 (inactive) | z-score [17]: 0.759 | z-score [18]: 0.193 (inactive) | z-score [19]: 1.08 (inactive) | z-score [20]: 1.7

C=CCNC(=O)[C@H]1[C@@H]2C(=O)O[C@@H](c3ccccc3)[C@@H](c3ccccc3)N2[C@@H](c2ccc(O)cc2)[C@]12C(=O)N(C(=O)OCCOC)c1ccccc12
composite z-score [1]: 0.381 | z-score [2]: -2.03 (inactive) | z-score [3]: 0.309 (inactive) | z-score [4]: 0.128 (inactive) | z-score [5]: 5.62 (inactive) | composite z-score [6]: -0.0654 | composite z-score [7]: 0.122 | composite z-score (Torsin-1A (Homo sapiens) [8]): 0.265 | composite z-score (Torsin-1A (Homo sapiens) [9]): 1.02 | composite z-score [10]: 1.11 | z-score [11]: -0.0476 (inactive) | composite z-score [12]: -0.514 | z-score [13]: 1.97 (inactive) | z-score [14]: 0.481 (inactive) | z-score [15]: 1.77 (inactive) | z-score [16]: 0.148 (inactive) | z-score [17]: -0.233 | z-score [18]: 0.974 (inactive) | z-score [19]: -0.168 (inactive) | z-score [20]: 0.605

CCOc1cc(C(O)C2C=CC3C(=O)N(C)C(=O)C3N2Nc2ccccc2)ccc1O (stereo not given)
composite z-score [1]: 0.297 | z-score [2]: 0.559 (inactive) | z-score [3]: -0.947 (inactive) | z-score [4]: 0.626 (inactive) | z-score [5]: -0.276 (inactive) | composite z-score [6]: 0.702 | composite z-score [7]: -0.0297 | composite z-score (Torsin-1A (Homo sapiens) [8]): 0.526 | composite z-score (Torsin-1A (Homo sapiens) [9]): 0.467 | composite z-score [10]: -0.485 | z-score [11]: -0.353 (inactive) | composite z-score [12]: 0.0313 | z-score [13]: 0.453 (inactive) | z-score [14]: 1.45 (inactive) | z-score [15]: 0.42 (inactive) | z-score [16]: 1.42 (inactive) | z-score [17]: -1.01 | z-score [18]: -1.4 (inactive) | z-score [19]: -1.94 (inactive) | z-score [20]: -1.78

C=CCNC(=O)[C@H]1[C@@H]2C(=O)O[C@@H](c3ccccc3)[C@@H](c3ccccc3)N2[C@@H](c2ccc(O)cc2)[C@]12C(=O)Nc1ccc(C#CC3(O)CCCCCC3)cc12
composite z-score [1]: -0.0118 | z-score [2]: -1.11 (inactive) | z-score [3]: -1.06 (inactive) | z-score [4]: -0.0246 (inactive) | z-score [5]: -0.301 (inactive) | composite z-score [6]: 0.163 | composite z-score [7]: 0.0899 | composite z-score (Torsin-1A (Homo sapiens) [8]): 0.935 | composite z-score (Torsin-1A (Homo sapiens) [9]): 1.89 | composite z-score [10]: 1.13 | z-score [11]: -1.14 (inactive) | composite z-score [12]: 0.898 | z-score [13]: 1.79 (inactive) | z-score [14]: 0.749 (inactive) | z-score [15]: 0.514 (inactive) | z-score [16]: 0.319 (inactive) | z-score [17]: 0.356 | z-score [18]: 1.71 (inactive) | z-score [19]: 0.772 (inactive) | z-score [20]: 1.06
